Test results reported in PubChem BioAssay (EPA / NIEHS).
Values joined by “and” are separate entries in the source; they are usually repeats but may differ in a detail not shown here. Equal values may be shown once. Records with an inconclusive call do not appear. Where a structure was tested more than once in an assay, its records may differ in their call. Active and inactive are the calls of the source. How the source made its calls, unless noted: active means hit-call score of the fitted dose curve at least 0.9, where 1 is the maximum; inactive means score below 0.9.

Key:
[1] = TOX21_p53_BLA_p2_viability: Viability Assessment in the Tox21 HCT-116 p53 Agonism Beta-lactamase Assay, Phase 2 (AID 2283591; active means hit-call score of the fitted dose curve at least 0.9, where 1 is the maximum;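 further: actives lower the ATP signal meaning cytotoxicity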)
How it was run: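 Cytotoxicity readout: CellTiter-Glo ATP luminescence, 30 min at room temperature, after the beta-lactamase read. Cells were HCT116 exposed 16 h at 37C to compounds pin-transferred at 217-fold dilution from DMSO stocks.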

[2] = molecular target: Cellular tumor antigen p53 (Homo sapiens) (UniProt P04637); assay: TOX21_p53_BLA_p2_ratio: Tox21 HCT-116 p53 Agonism Beta-lactamase Assay, Ratio, Phase 2 (AID 2283592; active means hit-call score of the fitted dose curve at least 0.9, where 1 is the maximum)
How it was run: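 An inducible beta-lactamase reporter in HCT116 cells signals p53 pathway activation. After 16 h chemical exposure at 37C, cells load CCF4-AM substrate for 2 h at room temperature; activity is the cleaved/uncleaved emission ratio relative to DMSO.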

[3] = TOX21_p53_BLA_p3_viability: Viability Assessment in the Tox21 HCT-116 p53 Agonism Beta-lactamase Assay, Phase 3 (AID 2283593; active means hit-call score of the fitted dose curve at least 0.9, where 1 is the maximum;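 further: cells exposed to compound for 16 h before reading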)
How it was run: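 Cellular ATP was quantified by CellTiter-Glo luminescence, read after 30 min at room temperature. Beforehand, HCT116 cells (4000/well) received compound 5 h post-seeding, 217-fold diluted from DMSO, then incubated 16 h at 37C.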

[4] = molecular target: Cellular tumor antigen p53 (Homo sapiens) (UniProt P04637); assay: TOX21_p53_BLA_p3_ratio: Tox21 HCT-116 p53 Agonism Beta-lactamase Assay, Ratio, Phase 3 (AID 2283596; active means hit-call score of the fitted dose curve at least 0.9, where 1 is the maximum)
How it was run: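 HCT116 p53-bla cells (4000/well) given compound in DMSO (217-fold dilution) after 5 h, incubated 16 h at 37C. CCF4-AM substrate 2 h at room temperature; 460/530 nm emission ratio, gain fitted against DMSO.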

[5] = molecular target: Cellular tumor antigen p53 (Homo sapiens) (UniProt P04637); assay: TOX21_p53_BLA_p5_ratio: Tox21 HCT-116 p53 Agonism Beta-lactamase Assay, Ratio, Phase 5 (AID 2283599; active means hit-call score of the fitted dose curve at least 0.9, where 1 is the maximum)
How it was run: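 Beta-lactamase reporter ratio (blue 460 nm over green 530 nm, 405 nm excitation) after 2 h CCF4-AM loading, in HCT-116 cells exposed 16 h at 37 C to compounds pinned at 217-fold dilution. Increases relative to DMSO baseline scored.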

[6] = TOX21_p53_BLA_p5_viability: Viability Assessment in the Tox21 HCT-116 p53 Agonism Beta-lactamase Assay, Phase 5 (AID 2283600; active means hit-call score of the fitted dose curve at least 0.9, where 1 is the maximum)
How it was run: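 Counter-readout for cytotoxicity: ATP-dependent luminescence from CellTiter-Glo, read in the beta-lactamase wells after 30 min at RT, following a 16 h compound exposure at 37C.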

[7] = CCTE_Shafer_MEA_dev_firing_rate_mean: CCTE's Neural Network Formation Assay for Mean Firing Rate, Shafer Lab (AID 2284031)
How it was run: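 Rat primary cortical neurons were seeded on multielectrode arrays and treated from plating through day 12, with redosing at each feed. Spontaneous spiking was recorded four times; mean firing rate AUC was fitted downward against DMSO.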

[8] = CCTE_Shafer_MEA_dev_per_burst_spike_percent: CCTE's Neural Network Formation Assay for Percent of Spikes in a Burst, Shafer Lab (AID 2284032);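 on AC50: fitted as a decrease in burst spike percentage below DMSO baseline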
How it was run: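 Rat primary cortical neurons on 16-electrode MEA wells, dosed from plating day 0 for 12 days with renewal on DIV 5 and 9; spikes-in-bursts percentage averaged over bursting electrodes, collapsed as AUC across days 5, 7, 9, 12; loss direction versus DMSO.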

[9] = CCTE_Shafer_MEA_dev_active_electrodes_number: CCTE's Neural Network Formation Assay for Number of Active Electrodes, Shafer Lab (AID 2284040; active means hit-call score of the fitted dose curve at least 0.9, where 1 is the maximum;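 further: potency for loss of active electrodes versus DMSO so lower counts are hits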)
How it was run: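 Primary rat cortical neurons on 16-electrode MEA wells, exposed from day 0 through day 12 with compound renewed at DIV 5 and 9 feeds. Active electrodes (mean firing ≥5 spikes/min) counted at DIV 5, 7, 9, 12; trapezoidal AUC across days, loss-of-signal versus DMSO.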

[10] = CCTE_Shafer_MEA_dev_burst_rate: CCTE's Neural Network Formation Assay for Burst Rate, Shafer Lab (AID 2284042)
How it was run: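 Exposure ran continuously over 12 days of network development in rat cortical cultures, with compound refreshed during full media changes on DIV 5 and 9. Single-electrode bursts per recording time, well-mean over active electrodes, trapezoidal AUC across days 5–12, fitted downward relative to DMSO.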

[11] = CCTE_Shafer_MEA_dev_bursting_electrodes_number: CCTE's Neural Network Formation Assay for Number of Bursting Electrodes, Shafer Lab (AID 2284043; active means hit-call score of the fitted dose curve at least 0.9, where 1 is the maximum;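 further: potency is for loss of bursting electrodes relative to DMSO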)
How it was run: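 Read-out is the per-well number of electrodes bursting at least once every 2 minutes, recorded on days 5, 7, 9 and 12 and collapsed by trapezoidal area under the curve. Cultures were primary rat cortical neurons on MEA plates, treated continuously from plating.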

[12] = CCTE_Shafer_MEA_dev_per_burst_interspike_interval: CCTE's Neural Network Formation Assay for Burst Interspike Interval, Shafer Lab (AID 2284044);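 further: mean spike spacing inside bursts as AUC over recordings on days 5 7 9 12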
How it was run: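 Developmental network-formation MEA in primary rat cortical cultures with exposure spanning days 0–12. Within-burst ISI is averaged per well and integrated across recording days by area under the curve, with DMSO as negative control baseline.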

[13] = CCTE_Shafer_MEA_dev_burst_duration_mean: CCTE's Neural Network Formation Assay for Mean Burst Duration, Shafer Lab (AID 2284045)
How it was run: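 Read-out: average first-to-last-spike interval within single-electrode bursts, averaged over bursting electrodes per well, then summarised as area under the curve across days 5, 7, 9 and 12. Developing rat cortical networks were exposed from day 0.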

[14] = CCTE_Shafer_MEA_dev_interburst_interval_mean: CCTE's Neural Network Formation Assay for Mean Interburst Interval, Shafer Lab (AID 2284046);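 further: well-mean interburst interval of bursting electrodes as AUC over four recording days; curve fitted for decrease in interburst interval relative to DMSO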
How it was run: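 Primary rat cortical neurons on PEI-coated 48-well MEA plates (laminin added with cells at plating) (16 electrodes/well), exposed from plating day 0 with renewal at DIV 5 and 9. Mean inter-burst interval averaged over bursting electrodes, AUC across days 5, 7, 9, 12; DMSO baseline.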

[15] = CCTE_Shafer_MEA_dev_inter_network_spike_interval_mean: CCTE's Neural Network Formation Assay for Mean Inter-network Spike Interval, Shafer Lab (AID 2284047)
How it was run: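 Mean time between consecutive network-spike peaks, recorded extracellularly (adaptive spike detection) on DIV 5, 7, 9 and 12, summarized as trapezoidal AUC. Rat cortical cultures on MEAs dosed continuously days 0–12, re-dosed at feeds; loss-of-signal fit relative to DMSO.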

[16] = CCTE_Shafer_MEA_dev_network_spike_peak: CCTE's Neural Network Formation Assay for Mean Number of Electrodes in Network Spike, Shafer Lab (AID 2284049);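 further: fitted for loss of signal meaning fewer electrodes in network spikes than DMSO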
How it was run: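 Rat cortical primary culture, 1.5 x 10^5 cells/well, 48-well MEA (16 electrodes/well). Dosing day 0 through DIV 12, full media/compound exchange DIV 5, 9. AxIS adaptive spike detection; AUC over days 5/7/9/12; loss-of-signal vs DMSO.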

[17] = CCTE_Shafer_MEA_dev_spike_duration_mean: CCTE's Neural Network Formation Assay for Mean Spike Duration, Shafer Lab (AID 2284051);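 further: mean network spike duration pooled as area under curve over DIV 5 to 12 recordings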;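 on AC50: potency for a decrease in mean network spike duration versus DMSO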
How it was run: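 Spontaneous activity was recorded on days 5, 7, 9 and 12 from rat cortical cultures grown on microelectrode arrays and dosed continuously from day 0, with media and compound renewed after the DIV 5 and 9 recordings. Network-spike duration was collapsed by area under the curve.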

[18] = CCTE_Shafer_MEA_dev_network_spike_duration_std: CCTE's Neural Network Formation Assay for Standard Deviation of Network Spike Duration, Shafer Lab (AID 2284052);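 further: hits are decreases in network spike duration SD versus DMSO vehicle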
How it was run: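 Network spike duration variability was collapsed across recordings on days 5, 7, 9 and 12 by trapezoidal area-under-curve and fitted downward against DMSO. Cultures were rat cortical neurons on PEI-coated MEA plates, dosed continuously from plating, refed with compound DIV 5/9.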

[19] = CCTE_Shafer_MEA_dev_per_network_spike_spike_number_mean: CCTE's Neural Network Formation Assay for Mean Number of Spikes in a Network Spike, Shafer Lab (AID 2284053);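 further: fitted as decrease in spikes per network spike relative to DMSO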
How it was run: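 Mean spike count within each network spike, taken in a 0.05 s window at its peak, was recorded on days 5, 7, 9 and 12 and integrated as trapezoidal area under the curve. Rat cortical cultures on MEA plates received continuous compound from day 0, refreshed at medium changes on DIV 5 and 9.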

[20] = CCTE_Shafer_MEA_dev_per_network_spike_spike_percent: CCTE's Neural Network Formation Assay for Percent of Spikes in a Network Spike, Shafer Lab (AID 2284054)
How it was run: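 Rat primary cortical cultures, 1.5 x 10^5 cells/well on MEA. Continuous compound exposure d0–12, medium/compound renewed DIV 5, 9. Network-spike spike % (0.05 s peak window), AUC over 4 recordings, DMSO baseline.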

[21] = UKN5_HCS_SBAD2_cell_viability: Viability Assessment in the University of Konstanz (UKN) Leist Lab Neurite Outgrowth Assay in human iPSC-derived immature Dorsal Root Ganglia Neurons (UKN5) (AID 2284056)
How it was run: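 iPSC-derived immature peripheral neurons (SBAD2) seeded on Matrigel with CHIR99021, SU5402 and DAPT, dosed 1 h later for 24 h. Viability from Hoechst H-33342 and calcein-AM live staining, high-content imaging; bidirectional fit versus DMSO.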

[22] = CCTE_Shafer_MEA_dev_LDH: CCTE's Lactate Dehydrogenase Assay for Cytotoxicity in the Neural Network Formation Assay, Shafer Lab (AID 2284068; active means hit-call score of the fitted dose curve at least 0.9, where 1 is the maximum;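 further: exposure for twelve days from plating with re-dosing on DIV 5 and 9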)
How it was run: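 Primary rat cortical neurons were cultured on PEI-coated MEA plates and exposed from plating through day 12, with compound renewed at medium changes on DIV 5 and 9. LDH activity was read spectrophotometrically; loss of signal versus DMSO indicates reduced viability.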

[23] = UKN5_HCS_SBAD2_neurite_outgrowth: University of Konstanz (UKN) Leist Lab Neurite Outgrowth Assay in human iPSC-derived immature Dorsal Root Ganglia Neurons (UKN5) (AID 2284070); conditions: actives raise or lower the signal
How it was run: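 Read-out: calcein-AM-stained neurite area by high-content imaging, Hoechst H-33342 for viability, after 24 h exposure of iPSC-derived immature dorsal root ganglia neurons. Activity fitted in both directions relative to DMSO baseline.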

[24] = CCTE_Shafer_MEA_dev_AB: CCTE's Alamar Blue Assay for Cytotoxicity in the Neural Network Formation Assay, Shafer Lab (AID 2284083; active means hit-call score of the fitted dose curve at least 0.9, where 1 is the maximum;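 further: resazurin reduction fluorescence as viability of cultured neurons; twelve days of exposure from plating with re-dosing on DIV 5 and 9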)
How it was run: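 Resazurin fluorescence, relative to DMSO, gauges viability after twelve days of exposure that began at plating of rat cortical neurons (1.5 x 10^5 cells/well, 48-well MEA); treatment renewed with full medium exchange on DIV 5 and 9.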

[25] = CCTE_Shafer_MEA_dev_mutual_information_norm: CCTE's Neural Network Formation Assay for Mutual Information Normalization, Shafer Lab (AID 2284091);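 further: mutual information between electrodes summarised as area under curve across four recording days; potency is for a decrease in mutual information relative to DMSO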
How it was run: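 Developing rat cortical networks on 16-electrode MEA wells are treated throughout formation (DIV 0–12). Shared electrode information is recorded four times, converted to area-under-curve, and fitted for decreases against DMSO vehicle.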

[26] = CCTE_Shafer_MEA_dev_correlation_coefficient_mean: CCTE's Neural Network Formation Assay for Mean Correlation Coefficient, Shafer Lab (AID 2284093);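 further: well mean pairwise spike train correlation integrated as AUC over recording days 5 to 12; potency fitted for loss of correlation relative to DMSO vehicle wells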
How it was run: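 Primary rat cortical neurons on PEI-coated 48-well MEA plates (16 electrodes/well) were exposed from plating day 0 through DIV12, with compound renewed at DIV5 and 9. Pairwise spike correlations were averaged per well; trapezoidal AUC across DIV5, 7, 9, 12.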

[27] = UKN2_HCS_IMR90_neural_migration: University of Konstanz (UKN) Leist Lab Neural Crest Cell Migration Assay in human induced IMR90 Pluripotent Stem Cells (UKN2) (AID 2284204); conditions: actives raise or lower the signal
How it was run: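 Migration of human IMR90-derived neural crest cells into a stopper-defined gap is imaged after 24 h chemical treatment. Activity is fitted bidirectionally relative to DMSO.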

Measured: AC50

Cellular tumor antigen p53 (Homo sapiens), sequence (P04637 whole entry, looked up): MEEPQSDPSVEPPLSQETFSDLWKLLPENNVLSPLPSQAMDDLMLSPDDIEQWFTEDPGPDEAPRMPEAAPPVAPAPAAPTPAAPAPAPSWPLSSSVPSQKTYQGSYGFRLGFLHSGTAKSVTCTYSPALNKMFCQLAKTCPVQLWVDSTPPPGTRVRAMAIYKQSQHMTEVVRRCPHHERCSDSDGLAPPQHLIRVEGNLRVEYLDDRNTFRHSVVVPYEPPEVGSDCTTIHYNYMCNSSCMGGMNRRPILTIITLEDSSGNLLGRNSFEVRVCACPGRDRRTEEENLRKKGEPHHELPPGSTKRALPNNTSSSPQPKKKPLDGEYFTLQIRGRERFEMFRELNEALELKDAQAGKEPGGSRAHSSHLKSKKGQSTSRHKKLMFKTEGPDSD

Brc1ccc(Oc2ccc(Br)cc2Br)c(Br)c1
inactive: [1] | [2] | [3] | [4] | [5] | [6] | [7] | [8] | [10] | [12] | [13] | [14] | [15] | [17] | [18] | [20] | [21] | [22] | [23] | [24] | [27]
active: [8] 14.2 µM | [9] 19.8 nM and 10 µM | [11] 22.5 nM and 8.36 µM | [16] 13.2 nM and 10 µM | [17] 15 µM | [19] 25.4 nM and 4 µM | [20] 15.1 µM | [22] 12.3 µM | [24] 8.31 µM | [25] 13.4 nM and 1.98 µM | [26] 92.3 nM and 4.26 µM
